Outcome and AC50 data for 22 molecules are collected here from PubChem BioAssay (EPA / NIEHS).

Read-out in test [1]: Interleukin-8 (IL8), CXCL8 (gene 3576)
In words: BSK_CASM3C_IL8: BioMAP Diversity Plus: CASM3C Assay for Interleukin-8 (IL8) Biomarker Activity (AID 2283042).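 Further: IL-8 protein level quantified by ELISA.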 The settings on record: primary human coronary artery smooth muscle cells; actives raise or lower the signal.

Read-out in test [2]: Human Leukocyte Antigen - DR isotype (HLADR), HLA-DRA (gene 3122)
Put plainly: BSK_CASM3C_HLADR: BioMAP Diversity Plus: CASM3C Assay for Human Leukocyte Antigen - DR isotype (HLADR) Biomarker Activity (AID 2283043).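 Further: cell-surface HLA-DR protein level quantified by ELISA.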 The conditions noted are these: primary human coronary artery smooth muscle cells; actives raise or lower the signal.

Read-out in test [3]: Macrophage colony-stimulating factor (MCSF), CSF1 (gene 1435)
Put plainly: BSK_CASM3C_MCSF: BioMAP Diversity Plus: CASM3C Assay for Macrophage colony-stimulating factor (MCSF) Biomarker Activity (AID 2283044).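 Further: M-CSF protein amount quantified by ELISA after 24 h exposure.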 The conditions noted are these: primary human coronary artery smooth muscle cells; actives raise or lower the signal.

Read-out in test [4]: Low-density lipoprotein receptor (LDLR), LDLR (gene 3949)
Put plainly: BSK_CASM3C_LDLR: BioMAP Diversity Plus: CASM3C Assay for Low-density lipoprotein receptor (LDLR) Biomarker Activity (AID 2283045).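 Further: LDLR protein level on the cell surface quantified by ELISA.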 The settings on record: primary human coronary artery smooth muscle cells; actives raise or lower the signal.

Read-out in test [5]: Monocyte Chemoattractant Protein-1 (MCP1), CCL2 (gene 6347)
In words: BSK_CASM3C_MCP1: BioMAP Diversity Plus: CASM3C Assay for Monocyte Chemoattractant Protein-1 (MCP1) Biomarker Activity (AID 2283046).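 Further: MCP-1 level quantified by ELISA 24 h after dosing.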 The conditions noted are these: primary human coronary artery smooth muscle cells; actives raise or lower the signal.

The nature of test [6]: BSK_CASM3C_Proliferation: Cell Proliferation Assessment in the BioMAP Diversity Plus: CASM3C Assay (AID 2283047).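 Further: sulforhodamine B total protein stain as relative cell number at 560 nm; sub-confluent cells exposed 48 h before staining; fitted both ways against DMSO so gain or loss of cell number.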 The settings on record: primary human coronary artery smooth muscle cells.
Read-out in test [7]: Monokine induced gamma interferon (MIG), CXCL9 (gene 4283)
Put plainly: BSK_CASM3C_MIG: BioMAP Diversity Plus: CASM3C Assay for Monokine induced gamma interferon (MIG) Biomarker Activity (AID 2283048).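 Further: MIG protein level measured by ELISA.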 The conditions noted are these: primary human coronary artery smooth muscle cells; actives raise or lower the signal.

Read-out in test [8]: serum amyloid A (SAA), SAA1 (gene 6288)
Put plainly: BSK_CASM3C_SAA: BioMAP Diversity Plus: CASM3C Assay for serum amyloid A (SAA) Biomarker Activity (AID 2283049).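 Further: SAA protein level quantified by ELISA.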 The conditions noted are these: primary human coronary artery smooth muscle cells; actives raise or lower the signal.

A short description of test [9]: BSK_CASM3C_SRB: Viability Assessment in the BioMAP Diversity Plus: CASM3C Assay (AID 2283050).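 Further: total protein by SRB staining as cytotoxicity measure in parallel cultures; cells exposed to compound for 24 h.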 The conditions noted are these: primary human coronary artery smooth muscle cells.
Read-out in test [10]: Thrombomodulin, THBD (gene 7056)
In words: BSK_CASM3C_Thrombomodulin: BioMAP Diversity Plus: CASM3C Assay for Thrombomodulin Biomarker Activity (AID 2283051).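 Further: thrombomodulin protein level measured by ELISA 24 h after dosing.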 The conditions noted are these: primary human coronary artery smooth muscle cells; actives raise or lower the signal.

Values joined by “and” are separate entries in the source; they are usually repeats but may differ in a detail not shown here. Identical values can stand only once. The source holds several records for some structures; these can differ, active in one and inactive in another. Active and inactive are the calls of the source. How the source made its calls: active means hit-call score of the fitted dose curve at least 0.9, where 1 is the maximum; inactive means score below 0.9.

Consider `CCCCN(CCO)CCO`, for which the outcome in test [1], in test [2], in [3], in [4], in [5] and in test [6] was inactive. The result in test [7], in [8], in [9] and in test [10] was inactive.

As for `OCC(F)(OC(F)(F)C(F)(OC(F)(F)C(F)(F)C(F)(F)F)C(F)(F)F)C(F)(F)F` (stereo not given), the result in test [1], in [2], in [3], in [4], in test [5] and in [6] was inactive. Moreover, the outcome in [7], in test [8], in test [9] and in test [10] was inactive.

In the case of `COC(=O)c1ccc(C(=O)OC)cc1`, the result in [1], in test [2], in test [3], in test [4], in test [5] and in [6] was inactive. Moreover, the outcome in test [7], in [8], in [9] and in test [10] was inactive.

As for `O=C(c1ccc(OCCN2CCCCC2)cc1)c1c(-c2ccc(O)cc2)sc2cc(O)ccc12`, the result in [1], in test [5], in [7], in test [8] and in test [10] was inactive. The AC50 in test [2] was 26.1 µM (active); in [4], 6.83 µM (active); in test [6] it was 23 µM (active); in test [9], 34.4 µM (active).

Consider `C=C(F)C(=O)OC(C(F)(F)F)C(F)(F)F`, for which the result in [1], in test [2], in test [3], in test [4], in [5] and in test [6] was inactive. Besides, the result in test [7], in test [8], in [9] and in test [10] was inactive.

With `CC/C(=C(\c1ccccc1)c1ccc(OCCN(C)C)cc1)c1ccccc1`, the AC50 in test [1] is 30.9 µM (active) and 15.7 µM (active); in test [2], 28.8 µM (active) and 9.17 µM (active); in [3], 21 µM (active) and 15.7 µM (active); in test [4], 31.8 µM (active) and 34.2 µM (active); in test [5], 27.4 µM (active) and 25.9 µM (active); in [6] it was 12.7 µM (active) and 6.94 µM (active). For the same molecule, the AC50 in test [7] was 31.5 µM (active) and 32 µM (active); in test [8] it was 28.1 µM (active) and 11.7 µM (active); in test [9], 27.2 µM (active) and 16.9 µM (active); in test [10], 4.85 µM (active). The outcome in [10] was inactive.

Turning to `O=C1OC2(c3ccc(O)cc3Oc3cc(O)ccc32)c2ccccc21`, the result in [1], in test [2], in test [3], in test [4], in test [5] and in test [6] was inactive. Also, the result in test [7], in test [8], in [9] and in test [10] was inactive.

Turning to `c1ccc2c(c1)-c1ccc3ccc4cccc5cc-2c1c3c45`, the outcome in test [1], in [2], in [3], in [4], in test [5] and in [6] was inactive. Also, the outcome in test [7], in [8], in test [9] and in test [10] was inactive.

For the molecule `CCCCCCCCCC(=O)OCC`, the AC50 was 37 µM (active) in test [1]; 32.5 µM (active) in [2]; 31.4 µM (active) in test [3]; 36.4 µM (active) in test [4]; 31.9 µM (active) in test [5]; 20 µM (active) in test [6]. Further, the values for the AC50 in test [7], in test [8] and in test [9] were 31.5 µM (active), 31.8 µM (active) and 33 µM (active), respectively. Further, the result in [10] was inactive.

`CC(C)Cc1ccc(C(C)C(=O)O)cc1` (stereo not given): the result in test [1], in [2], in test [3], in test [4], in test [5] and in [7] was inactive. Further, the outcome in test [8] and in [9] was inactive. For the same molecule, the AC50 in [6] is 0.2 µM (active); in test [10], 6.11 µM (active).

For `C#C[C@]1(O)CC[C@H]2[C@@H]3CCc4cc(O)ccc4[C@H]3CC[C@@]21C`, the result in [1], in [2], in test [3], in test [7], in [9] and in test [10] was inactive. In addition, the AC50 is 29.2 µM (active) in test [4], 2.14 µM (active) in [5], 7.37 µM (active) in test [6] and 0.935 µM (active) in test [8].

With `OCCN1CCOCC1`, the outcome in [1], in [2], in [3], in test [4], in [5] and in test [6] was inactive. The outcome in test [7], in test [8], in [9] and in test [10] was inactive.

With `CCn1cc(C(=O)O)c(=O)c2ccc(C)nc21`, the result in [1], in test [2], in [3], in [4], in test [5] and in [6] was inactive. The outcome in [7], in test [8], in test [9] and in [10] was inactive.

As for `NC(=O)c1c(Cl)cccc1Cl`, the outcome in test [1], in test [2], in [3], in test [4], in test [5] and in [6] was inactive. Also, the outcome in test [7], in [8], in test [9] and in [10] was inactive.

In the case of `O=S1(=O)CC(Cl)(Cl)C(Cl)(Cl)C1`, the AC50 was 1.3 µM (active) in [1]; 0.421 µM (active) in test [2]; 0.908 µM (active) in [3]; 0.389 µM (active) in test [4]; 1.11 µM (active) in test [5]; 0.113 µM (active) in [6]. Moreover, the AC50 in test [7] was 2.22 µM (active); in test [8], 0.764 µM (active); in test [9], 0.82 µM (active); in test [10] it was 7.52 µM (active).

Regarding `CC(=O)OC(C)(C)C1CC=C(C)CC1` (stereo not given), the outcome in test [1], in test [4], in [7], in test [8] and in test [10] was inactive. In addition, the concentration at half-maximal activity (AC50) in test [2] was 31.5 µM (active); in [3] it was 35.3 µM (active); in test [5], 32.6 µM (active); in test [6], 29.6 µM (active); in test [9], 28.6 µM (active).

As for `CCOC(=O)C=Cc1ccccc1`, the outcome in [1], in test [2], in [3], in [4], in test [5] and in test [6] was inactive. Also, the result in test [7], in test [8], in test [9] and in test [10] was inactive.

For the molecule `Nc1ccc(N)c([N+](=O)[O-])c1`, the result in [1], in test [2], in [3], in test [4], in [6] and in test [7] was inactive. Further, the outcome in test [8], in test [9] and in test [10] was inactive. Moreover, in test [5], the AC50 is 7.95 µM (active).

As for `C=C(C)C(N)=O`, the result in test [1], in test [2], in test [3], in test [4], in test [5] and in test [6] was inactive. The outcome in test [7], in test [8], in [9] and in [10] was inactive.

Consider `CCCCOCCOCCO`, for which the result in test [1], in test [2], in test [3], in test [4], in test [5] and in test [6] was inactive. In addition, the result in [7], in [8], in test [9] and in [10] was inactive.

On to `CC=CC(=O)C1=C(C)C=CCC1(C)C`, for which the result in test [1], in test [2], in test [3], in [4], in test [5] and in [6] was inactive. The outcome in test [7], in test [8], in [9] and in test [10] was inactive.

Regarding `C=CC(=O)OCC(CO)(COC(=O)C=C)COC(=O)C=C`, the AC50 in test [1] is 1.25 µM (active); in [2] it was 0.567 µM (active); in [3], 1.07 µM (active); in [4] it was 1.31 µM (active); in test [5] it was 0.792 µM (active); in [6], 0.302 µM (active). In addition, the half-maximal activity concentration (AC50) is 1.24 µM (active) in test [7], 5.46 µM (active) in test [8], 1.61 µM (active) in test [9] and 4.58 µM (active) in test [10].
